# Source: the supplement of paper PMC7801607
# Assays:
# CHO = assay: % viability of CHO cells (MTT); higher = less toxic; conditions: 48 h
# Method in brief: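 CHO cells seeded at 10^6 cells/well were exposed to compound at 2 or 20 µM for 48 h. Survival, as percent of untreated cells, was measured with the colorimetric tetrazolium (MTT) assay.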
# HepG2-A16-CD81 = assay: % inhibition of HepG2 viability (CellTiter-Glo); higher = more toxic; conditions: 5 µM
# [1] = test system: Plasmodium falciparum NF54 stage IV/V gametocytes; assay: % inhibition of gametocyte viability (PrestoBlue); higher = more inhibition; conditions: 48 h
# Method in brief: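 Compound was tested at 1 or 5 µM against Stage IV/V NF54 gametocytes plated at 100 µL/well (2% gametocytaemia, 5% haematocrit). After 48 h of stationary, hypoxic incubation at 37 °C, 10 µL PrestoBlue was added for 2 h before reading 612 nm fluorescence from 70 µL of transferred supernatant. Gametocyte viability inhibition, as a percentage, was scaled against vehicle and kill controls from a single run.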
# [2] = test system: Plasmodium falciparum NF54 asexual blood stage; assay: % inhibition of asexual blood stage proliferation (pLDH); higher = more inhibition; conditions: 72 h
# Method in brief: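 In 96-well plates, compound at 2 or 20 µM was added to Plasmodium falciparum NF54 ring-stage cultures (1% haematocrit, 2% parasitaemia). Plates were incubated for 72 h at 37 °C in 4% CO2, 3% O2 and 93% N2, and survival was then read at 620 nm using the parasite lactate dehydrogenase assay. Inhibition of asexual proliferation, expressed as a percentage, was normalised to controls.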
# [3] = test system: Plasmodium falciparum NF54 stage IV/V gametocytes; assay: % inhibition of gametocyte viability (ATP bioluminescence); higher = more inhibition; conditions: 24 h
# Method in brief: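 Density gradients were used to enrich stage IV/V NF54 gametocytes, which were then seeded into 96-well plates at 30,000 per well with compound at 1 or 5 µM. The plates were incubated at 37 °C for 24 h, and ATP was measured with the Promega BacTiter Glo bioluminescence system. Percent inhibition of gametocyte viability was normalised to the plate controls from a single run.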
# [4] = test system: Plasmodium falciparum NF54 stage IV/V gametocytes; assay: % inhibition of gametocyte viability (luciferase reporter); higher = more inhibition; conditions: 48 h
# Method in brief: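 Compound at 1 or 5 µM was added to stage IV/V NF54-Pfs16-GFP-Luc gametocytes (2% gametocytaemia, 2% haematocrit) and incubated stationary and hypoxic at 37 °C for 48 h. A GloMax-Multi+ reader measured luminescence over 10 s integration on 30 µL lysate plus 30 µL Promega luciferin substrate. Percent inhibition values were normalised to controls within a single run.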
# [5] = test system: Plasmodium berghei ANKA liver stage in HepG2-A16-CD81; assay: % inhibition of liver stage parasite viability (luciferase); higher = more inhibition; conditions: 5 µM; 48 h
# Description: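 Single-concentration screen of the MMV Pandemic Response Box. P. falciparum NF54 asexual blood stages: pLDH assay, 72 h at 37 °C, 2 and 20 µM, n=2. Stage IV/V gametocytes (NF54): luciferase reporter (NF54-Pfs16-GFP-Luc, 48 h), ATP bioluminescence (24 h) and PrestoBlue (48 h) at 1 and 5 µM, n=1. P. berghei liver stage (luciferase in HepG2-A16-CD81, 48 h post infection) at 5 µM, n=4. All normalised to DMSO and kill controls as % inhibition.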
# 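Throughout, for % inhibition of HepG2 viability (CellTiter-Glo): HepG2-A16-CD81 hepatoma cells plated as in the liver-stage assay but without sporozoites, with DMSO wells as negative and 25 µM puromycin as positive control.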
SMILES,% viability of CHO cells (CHO; 2 µM) [%],% viability of CHO cells (CHO; 20 µM) [%],% inhibition of HepG2 viability (HepG2-A16-CD81) [%],% inhibition of gametocyte viability ([1]; 1 µM) [%],% inhibition of gametocyte viability ([1]; 5 µM) [%],% inhibition of asexual blood stage proliferation ([2]; 2 µM) [%],% inhibition of asexual blood stage proliferation ([2]; 20 µM) [%],% inhibition of gametocyte viability ([3]; 1 µM) [%],% inhibition of gametocyte viability ([3]; 5 µM) [%],% inhibition of gametocyte viability ([4]; 1 µM) [%],% inhibition of gametocyte viability ([4]; 5 µM) [%],% inhibition of liver stage parasite viability [5] [%]
CCc1nc(N)nc(N)c1C#CC(C)c1cc(OC)cc(-c2ccncc2)c1 (stereo not given),89.5,52.5,20.8,< 0,9.41,51.1,94,< 0,< 0,< 0,< 0,70.2
O=c1cc(Nc2ccc3ccccc3c2)[nH]c(=O)[nH]1,85.2,85.2,4.08,< 0,4.14,1.56,3.03,< 0,< 0,< 0,1.22,
O=c1[nH]c(=O)n(Cc2cccc(Oc3ccccc3)c2)cc1Nc1ccccc1,116,65.4,7.38,< 0,< 0,-152,47.8,< 0,< 0,< 0,< 0,-3.63
O=C(NCCN1CCCCC1)c1cccc(C(F)(F)F)c1,96.7,-13,1.19,< 0,< 0,16.9,78.6,< 0,2.48,12.3,< 0,20.2
O=C(Cn1cnc2ccccc2c1=O)Nc1ccccc1,100,84.1,-0.425,27.9,25.4,29.5,71.5,1.88,< 0,2.6,1.55,
N#C/C(=C1/SC[C@H](c2ccc(Cl)cc2Cl)S1)n1ccnc1,113,118,10,11.8,16.4,48.7,22.8,< 0,< 0,< 0,1.63,24
CC(=O)NC[C@H]1CN(c2ccc(N3CCSCC3)c(F)c2)C(=O)O1,105,91.5,4.22,< 0,< 0,37.1,49.9,< 0,< 0,< 0,< 0,50.2
C[C@@H](O)[C@H](N)C(=O)NS(=O)(=O)c1cccc(-c2ccc3[nH]ncc3c2)c1,85.2,96,-0.0475,35.8,19.7,-13.1,32,< 0,< 0,< 0,6.84,31.2
COc1ccc(COc2cc3oc(=O)c4cc(C(C)O)ccc4c3cc2OC)cc1 (stereo not given),81.5,74.4,6.8,11,11.6,35.7,80.4,6.77,< 0,< 0,< 0,
COc1ccc(NS(=O)(=O)c2ccc(Cl)s2)cn1,98,100,6.74,< 0,6.82,22.6,48.5,< 0,< 0,4.39,< 0,
Cc1ccc(C)c(OCCCCCCN2C[C@H](O)[C@@H](O)[C@H](O)[C@H]2CO)c1,111,110,4.29,< 0,< 0,8.28,41.4,1.96,< 0,5.24,11,
N[C@H]1CCC[C@H]1C(=O)O,109,145,-8.85,35.6,26.5,31.3,18.9,< 0,< 0,< 0,< 0,
Cn1c2ccccc2c(=O)c2c(O)cccc21,229,55,-9.48,26.6,21.6,20.3,11,6.28,< 0,7.24,< 0,
O=C(CC1Sc2ncnn2C1=O)Nc1ccc(Br)cc1 (stereo not given),100,102,-3.25,20.1,9.94,24.1,42.2,8.79,43.5,< 0,1.92,
CCc1cc(O)c(Oc2cccnc2N)cc1F,64.8,62.9,-0.638,< 0,< 0,8.28,20.8,< 0,< 0,< 0,< 0,
C[C@H]1CC[C@@]2(O)C(C)(C)[C@@H]3CC[C@@]2(C)[C@H]1C3,119,112,-2.52,< 0,< 0,7.01,18.1,< 0,< 0,< 0,< 0,
Nc1nc(-c2ccccc2)nc2[nH]nc(Nc3ccc(C(F)(F)F)cc3)c12,80.5,60.9,-9.27,15,7.65,20,80.5,< 0,< 0,< 0,< 0,
COc1cc(NS(=O)(=O)c2ccc(C)cc2)c2ncccc2c1,118,94.1,-7.96,< 0,0.605,45.4,75.7,1.27,62.2,3.47,1.7,
C=C(C)[C@@H]1CC[C@]2(C(=O)O)CC[C@]3(C)[C@H](CC[C@@H]4[C@@]5(C)CC[C@H](O)C(C)(C)[C@@H]5CC[C@]43C)[C@@H]12,98.8,111,27.7,26.9,19.3,36.2,67.2,12.2,8.94,3.4,< 0,
